# High-throughput results as filed in PubChem.
# SNCA expr inh – SNCA gene expression inhibition. HEK-293 SNCA-luciferase knock-in, luminescence, 24 h. Potency, µM (series often up to 57.2 µM), for the others: at the highest dose activity change, negative = inhibition, actives largely listed as inhibitors. actives 0.17% (n = 140,000). AID 1671194;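 note: potency is the fitted concentration of half-maximal effect; plate controls were DMSO cells for no effect and cell-free wells for full effect; nearly all actives have a fitted effect of over 45% in size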
# SNCA viab count – cell viability loss counter-screen; HEK-293-SNCA-luc viability, GF-AFC fluorescence, 24 h; Potency, µM (titrated, usually from 57.1 µM), for the others: at the highest dose activity change, negative = cytotoxicity, hits mostly cytotoxic; actives 0.12% (n = 150,000); AID 1671193;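 note: potency is the fitted concentration of half-maximal effect; 0% = DMSO-treated cells and -100% = medium-only wells without cells; nearly all actives have a fitted effect of over 30% in size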
#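 Cytotoxicity counterscreen: after 24 h compound treatment of genome-edited SNCA-luciferase HEK-293 cells, live-cell protease substrate GF-AFC read by fluorescence after 30 min; activity scaled between DMSO (0%) and medium-only (-100%), curves Hill-fitted.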
# IP6K1 inh – blocks human inositol hexakisphosphate kinase 1 | Q92551 | IP6K1 kinase, ADP-Glo luminescence, 2 h; hits give low values | activity change, % (series mostly up to about 58 µM) | actives 0.81% (n = 140,000) | AID 1645851; in the data active = activity change below about -25%; note: % is set by controls: 0 for no effect and ±100 for the full control effect
# Target sequence (Q92551 whole entry, looked up): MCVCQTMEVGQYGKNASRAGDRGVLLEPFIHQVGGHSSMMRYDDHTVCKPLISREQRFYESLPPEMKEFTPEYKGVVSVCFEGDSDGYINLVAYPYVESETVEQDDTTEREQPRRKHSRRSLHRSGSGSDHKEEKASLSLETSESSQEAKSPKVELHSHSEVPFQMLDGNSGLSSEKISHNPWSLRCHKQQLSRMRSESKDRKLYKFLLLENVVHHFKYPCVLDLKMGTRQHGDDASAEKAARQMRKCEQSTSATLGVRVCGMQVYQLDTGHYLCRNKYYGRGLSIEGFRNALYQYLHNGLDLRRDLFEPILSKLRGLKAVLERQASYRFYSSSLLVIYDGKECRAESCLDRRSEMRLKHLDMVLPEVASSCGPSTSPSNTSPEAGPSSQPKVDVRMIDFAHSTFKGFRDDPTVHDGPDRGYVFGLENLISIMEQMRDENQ
#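 ADP-Glo luminescence measures ADP made by human IP6K1 during a 2 h RT reaction with ATP/IP6 (mix at 1.3 mM/130 uM); top library doses 57.5 and 19.1 uM final.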
# KDM5B inh – KDM5B demethylase inhibition; Q9UGL1; KDM5B demethylase, FDH-coupled NADH fluorescence (FDH is formaldehyde dehydrogenase); Potency, µM (highest dose often 57.7 µM), hits mostly inhibitors; actives 2.6% (n = 220,000); AID 1347165; note: potency is the fitted concentration of half-maximal effect; 0% is about no effect; nearly all actives have a fitted effect of over 70% in size
#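 Inhibition is measured as reduced NADH fluorescence generation from FDH coupling to formaldehyde release. Truncated KDM5BΔAP at 200 nM final acts on H3K4me3 peptide (12.5 µM in substrate mix) in pH 7.5 HEPES buffer with Tween-20, 30 min, room temperature.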
# * = called active by the depositor; i = inactive; ? = inconclusive; . = no result shown; [ ] = remark or other dose. In the library only some 2.8% were active in any assay of this set; here they are far more common. Unless noted, calls come from the whole dose curve; as a rule, active = well fitted curve in the direction sought with a large enough effect; inconclusive = small, poorly fitted or top-dose-only effect, or another doubt; inactive = no such curve, though single readings can be large; an effect the other way counts as inactive or inconclusive.
SMILES,SNCA expr inh,SNCA viab count,IP6K1 inh,KDM5B inh
O=C(C1CCCC1)N1CC2(CCN(CC3CC3)CC2)Cc2ccccc21,-14%,-26%,44,?
Cc1cccc(CC(=O)N2CCC(Nc3cccn4ncnc34)CC2)c1,17%,-3%,11,?
CCCCn1nnnc1CSc1nnc(-c2ccccc2)n1-c1ccccc1,.,.,.,i
CNCC(=O)NC1CCCN(c2ccc(C(F)(F)F)cn2)C1 (centres undefined),7%,5%,5,28µM*
COc1ccc(Cl)cc1NC(=O)Cn1ncc2ccc(OC)c(OC)c2c1=O,.,.,.,i
Cc1cc(C)nc(CNC(=O)c2ccc3nc(-c4ccc(F)cc4)cn3c2)n1,20%,11%,2,28µM*
COCCN1CCOc2nc(-c3cc(F)cc(OC)c3)ncc2C1=O,?,2%[87.6 µM],-7,32µM*
CCS(=O)(=O)c1ncc(Cl)c(C(=O)N2CCN(c3cccc(Cl)c3)CC2)n1,2.2µM*,3.5µM*,-6,i
O=C(NCCc1ccc(Cl)cc1)c1nc2sccn2c1-c1ccccc1,-12%,0%,5,.
COc1ccc(Nc2ccnc(N3CCN(C(=O)C(C)(C)C)CC3)n2)cc1,9%,-3%,-10,.
CCN(CC)CC1CCN(C(=O)/C=C/c2ccc(C#N)cc2)CC1,.,.,.,i
COc1cc2c(cc1CN1CCN(c3ccc(C#N)cc3)C(=O)C1)CCC2,-9%,-10%,0,32µM*
CCCOc1cccc(C(=O)Nc2cc(C(C)(C)C)on2)c1,.,.,.,i
O=C(CCn1nc(-c2ccc(Cl)cc2)ccc1=O)NCCc1ccccc1,20%,-2%,18,?
COc1ccc(NC(=O)O[C@@H]2CO[C@H]3[C@@H]2OC[C@@H]3NC(=S)Nc2ccc(Cl)cc2)cc1,8%,-9%,2,i
COc1ccc(CC(=O)NC2CCN(C(=O)c3ccc(-c4ccccc4OC)cc3)CC2)cc1,-9%,-2%[12.5 µM],4,.
C#CCNC(=O)c1nc(-c2ccc(Cl)cc2)c2cnccn12,-1%[87.6 µM],12%[87.6 µM],0,40µM*
CCOC(=O)N1CCN(C(=O)CN(c2cc(Cl)cc(Cl)c2)S(C)(=O)=O)CC1,.,.,.,i
Cc1cc(C)n(C(C)CC(=O)Nc2ccc(C)c(F)c2)n1 (centres undefined),10%,7%,-6,i
COc1ccccc1C(=O)N[C@H]1[C@H](O)[C@H](O)C[C@@H]1c1ccc(N2CCOCC2)nc1,45%[87.6 µM],-6%[87.6 µM],-4,?
N#Cc1cccc(-c2cn3c(n2)N(C(=O)c2cccc(F)c2)CCC3)c1,53%,-6%,4,22µM*
O=C(O)C1CCN(C(=O)CSc2nnc(-c3ccccc3F)n2C2CCCC2)CC1,.,.,.,i
CCCCCCCCCCCCCC(=O)N[C@H](CO)[C@H](O)c1ccc([N+](=O)[O-])cc1,9.6µM*,-10%,.,.
CC(C)CNC(=O)c1cc(C2CC2)nc2c1c(C1CCNC1)nn2C (centres undefined),1%,4%,2,89µM*
c1ccc(CCc2noc(-c3ccc(N4CCCOCC4)nc3)n2)cc1,136%,3%,0,?
SMILES,SNCA expr inh,SNCA viab count,IP6K1 inh,KDM5B inh
COc1cccc(-c2nc(-c3nnn4c3COC(c3ccccc3Cl)C4)no2)c1OC (centres undefined),4%,-7%,11,14µM*
Cc1ccc(-c2nnc3ccc(NCCc4ccccn4)nn23)nc1,-11%[87.6 µM],-4%[87.6 µM],-16,?
Cc1nnc2ccc(N3CCN(C(=O)c4cccc(Cl)c4)CC3)nn12,.,.,5,.
O=[S+]1([O-])c2cccnc2OC(Cn2cccc2)CN1CCc1ccccc1 (centres undefined),-20%[25.6 µM],-1%[23.9 µM],-13,.
O=C(NC1CCCC1)N1CC(Oc2ccccc2-c2nc(-c3ccccc3)no2)C1,?,-29%,-3,28µM*
O=C(OCC(=O)c1c[nH]c2ccccc12)c1ccc([N+](=O)[O-])cc1Cl,.,.,.,i
O=C(NCc1ccccc1F)c1ccc(-c2ccc(N3CCSCC3)nc2)cc1,40%,6%,14,18µM*
CCOc1ccc(C2Cn3nnc(-c4nc(-c5ccccc5Br)no4)c3CO2)cc1 (centres undefined),-2%,1%,-2,22µM*
Cc1[nH]c(-c2ccccc2)nc1C(=O)N[C@H](c1cnn(C)c1)C1CC(O)C1 (some centres undefined),-10%,1%,13,i
Cc1ccc(-c2ccc3nnc(CNC(=O)C4CC4)n3n2)cc1,2%,-5%,-2,14µM*
O=C(NCc1cccs1)c1ccc2nccn2c1,95%[87.6 µM],-9%[87.6 µM],-14,35µM*
COc1cccc(-c2cccc(C(=O)N3CCN(C(=O)c4ccc(F)cc4)CC3)c2)c1,-26%,5%[12.5 µM],1,.
CCC(C)[C@H](NC(=O)C1CCC(CNC(=O)[C@@H]2CCCN2C(=O)OC(C)(C)C)CC1)C(=O)O (some centres undefined),.,.,.,i
O=C(NC1CCN(c2ccnc3ccnn23)C1)C1CCCC1 (centres undefined),-4%[87.6 µM],6%[87.6 µM],10,.
Cn1ncc2c(C(=O)NCCc3ccccc3F)cc(-c3ccc(F)cc3)nc21,-23%,-19%,4,.
CC(Cc1ccncc1)Nc1nccc(-c2cnn(-c3ccccc3F)c2)n1 (centres undefined),-16%,-24%,9,28µM*
COc1cc(-n2cnc3cc(-c4ccc(Cl)cc4)sc3c2=O)ccc1OCCN1CCCC1,.,12µM*,19,.
COc1ccc(CC(=O)N2CCC(Nc3nccnc3OC)CC2)cc1,8%,4%,11,28µM*
Cc1nn2c(c1-c1ccnn1C(C)C)N(Cc1ccc(O)cc1)CCC2,6%[87.6 µM],6%[87.6 µM],21,i
c1ccc(-c2noc(-c3ccc(OC4CNC4)cc3)n2)cc1,10µM*,-1%,8,i
CC(C)c1ccc(C(O)Cn2ccn3nc(-c4ccc(F)cc4)cc3c2=O)cc1 (centres undefined),24%,2%,0,25µM*
CN1C[C@@H](NC(=O)c2ccc3c(c2)OCO3)C[C@H]1c1nc(-c2ccc(Cl)cc2)no1,-31%[87.6 µM],?,-2,32µM*
CN(C)c1cccc(-c2nccc3c(=O)cc(N(C)C4CCOCC4)oc23)c1,?,8%[87.6 µM],-18,28µM*
COc1ccc(Cl)cc1C(C(=O)O)N1CCCN(c2ncccn2)CC1 (centres undefined),0%,4%,27,28µM*
COc1ccc(-c2cnc3n[nH]c(-c4ccc(F)cc4C)c3n2)cn1,-26%[87.6 µM],4%[87.6 µM],9,28µM*
Cc1nn(C)c(C)c1-c1ccnc(NCCC2(O)CCN(C)CC2)n1,-19%,-8%,1,?
O=C(NCc1cccs1)c1cc(-c2cccc(C(F)(F)F)c2)c2nncn2n1,?,?,1,50µM*
Cc1cccc(NC(=O)CN2C(=O)C(c3ccc(F)cc3)=NC23CCCCCC3)c1C,?,?,12,?
COc1ccc(CNC(=O)N[C@@H]2CN(c3ncccn3)C[C@H]2CN(C)C)cc1,-1%,16%,5,28µM*
